# Out of some 47,000 compounds screened, about 200 (0.43%) were called active. Not shown: some 1% with an inconclusive outcome.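 The calls were made as follows: active = inhibition of aggregate fluorescence above about 70%, also judged a hit by eye on the cell image (limit read from the data, passing the limit was not always enough); inconclusive = no rule stated for this call; inactive = not judged a hit on image review.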 The full list was thinned out, with actives kept by preference.
# Experiment: clearance of mutant huntingtin inclusions, primary screen, imaging, HeLa Exon1htt(103Q)mCFP, confocal imaging (AID 853);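 also: cells exposed to compound for three days before fixation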
# Conditions: aggregate imaging, at 1.5 µM; fraction fluorescence in grains: measured here: aggregate grain fluorescence fraction, stronger effect = lower value; inhibition: stronger effect = higher value, zero = plate's median compound well
SMILES,fraction fluorescence in grains,inhibition
Cc1noc(COc2ccccc2OCc2onc(C)c2Cl)c1Cl,24.8,-49.4% (inactive)
CCCCOc1ccc(NC(=O)CSCC(=O)OCC)cc1,53.3,-31.6% (inactive)
CCOc1nc(NCCN2CCOCC2)nc(Nc2ccc(C)cc2)n1,42.7,-6.3% (inactive)
Oc1c(C(c2cccs2)N2CCN(c3ccc(F)cc3)CC2)sc2ncnn12 (centres undefined),72.5,-45.9% (inactive)
O=C(NC1(C(F)(F)F)NC(=O)N(Cc2cccnc2)C1=O)c1ccccc1Cl (centres undefined),32.6,13.2% (inactive)
Cc1ccc(S(=O)(=O)N2CC(=O)Nc3ccccc32)cc1C,33.9,11.1% (inactive)
O=C(CSc1nnc(-c2cccs2)n1-c1ccccc1)NCc1ccco1,19.3,-12.1% (inactive)
O=C(CSCc1ccc(Cl)cc1)N1CCCCC1,25.4,-26.2% (inactive)
Cc1ccc(-n2nc3c(c2NC(=O)CCC2CCCCC2)CS(=O)C3)cc1 (centres undefined),38.7,17.6% (inactive)
COc1ccc(CCN2CNc3c(c(=O)n(C)c(=O)n3C)C2)cc1OC,63.1,-203% (inactive)
Cc1cc2cc3c(cc2nc1SCC(=O)Nc1c(C)cccc1C)CCC3,26.1,30.7% (inactive)
COc1ccc(C2CC(=O)C=C(NCC3CCCO3)C2)cc1 (centres undefined),23.6,30.2% (inactive)
N=c1c2c(-c3ccccc3)c(-c3ccccc3)oc2ncn1Cc1ccco1,39.1,-27.2% (inactive)
CC(=O)NS(=O)(=O)c1ccc(NC(=S)NC(=O)C(C)(C)C)cc1,7.39,66.5% (inactive)
O=C1/C(=C\Nc2ccccc2)CCN1c1ncccn1,25.9,18.4% (inactive)
Cc1nc(NC2=NC(C(=O)Nc3ccc(Cl)cc3)CC(=O)N2)nc2ccccc12 (centres undefined),22.8,22.1% (inactive)
C=CCn1c(-c2ccc3[nH]c(C)c(C)c3c2)n[nH]c1=S,89.3,-112% (inactive)
CCC(=O)c1ccc(OCC(O)CN2CC(C)OC(C)C2)cc1 (centres undefined),7.49,75% (active)
Cc1cc(C)c2c(-n3cccc3)c(NC(=O)OCc3ccccc3)sc2n1,37.4,-74.7% (inactive)
CCOC(=O)C(C)Oc1cccc2c(=O)n(CC(=O)N3CCc4ccccc43)ccc12 (centres undefined),44.7,-33.2% (inactive)
CSc1ccc(-c2c(C#N)c(N)nc3c2c(C)nn3-c2ccccc2)cc1,47.5,-12.6% (inactive)
CCOC(=O)C1CCN(Cc2coc3ccc(Cl)cc3c2=O)CC1,22.3,-15.2% (inactive)
CCCCCCC12CCC(C(=O)O)(CC1)CC2,16.8,6% (inactive)
CC(C)c1ccc(NC(=O)CCN2C(=O)c3ccc([N+](=O)[O-])cc3C2=O)cc1,13.6,55% (inactive)
C[C@H](NC(=O)NCCc1ccccc1)C(=O)O,5.06,70.9% (active)
Cc1cccc(C)c1-n1c(C)cc(/C=C2\C(=O)NN(c3ccccc3)C2=O)c1C,26.9,30.9% (inactive)

SMILES,fraction fluorescence in grains,inhibition
Cc1ccc(C2NC(=S)NC3=C2N2CCC3CC2)cc1 (centres undefined),27.5,36.7% (inactive)
Cc1cccc2c(=O)n3c(nc12)CCCCC3,18.2,11% (inactive)
CC1(C)CC(=O)C(C=NCCN2CCN(C(=S)Nc3cccc(Cl)c3)CC2)=C(O)C1,25.7,12.3% (inactive)
COc1ccc(OC)c(/C=N/NC(=O)CSc2nnc(C)n2-c2ccccc2)c1,32.4,-7.5% (inactive)
CC(=O)NC(C)c1nc2ccccc2n1Cc1ccccc1F (centres undefined),3.88,76.4% (active)
Cc1ccc2cc(CCNC(=O)c3ccc4c(c3)OCO4)c(=O)[nH]c2c1,49.1,-20% (inactive)
CCOc1ccc(N=Cc2c(O)n(-c3cccc(C)n3)c(=O)c3ccccc23)cc1,45.9,-5.8% (inactive)
COc1nc(-c2ccc(Cl)cc2)ccc1-c1noc(-c2cccs2)n1,28.7,4.7% (inactive)
COc1cccc(OC)c1C(=O)Nc1ccc(N2CCCCC2)cc1,19.3,18.4% (inactive)
Cn1ccs/c1=N\S(=O)(=O)c1ccc(C(C)(C)C)cc1,37.7,0.2% (inactive)
O=C(O)c1ccc(NS(=O)(=O)c2cccc3nsnc23)cc1,5.36,70.5% (active)
COc1ccc(CNC(=O)C2CCC(CNc3c(N4CCOCC4)c(=O)c3=O)CC2)cc1 (centres undefined),33,10.7% (inactive)
Cc1cccc(-c2nc3c(c(SCC(=O)N4CCOCC4)n2)CCCC3)c1,18.5,-1.6% (inactive)
O=C(c1ccc(F)cc1)c1c[nH]c(C(=O)NCc2cccnc2)c1,38.1,1% (inactive)
C=CCC(NCc1ccco1)c1ccc(OC)cc1 (centres undefined),62.5,-55.5% (inactive)
CCS(=O)(=O)N1CCN(C(=O)c2cccs2)CC1,32.5,27.2% (inactive)
CSCC[C@H](NC(=O)NCCc1ccc(F)cc1)C(=O)O,15.6,18.4% (inactive)
Fc1cnc(N2CCOCC2)nc1NCc1ccccc1,12.4,35.6% (inactive)
Cc1cccc(N2CCN(C(=O)CN(C)S(=O)(=O)c3ccc4c(c3)CCC(=O)N4)CC2)c1C,43.8,-18.5% (inactive)
COc1ccc(C(CNC(=O)c2cccnc2SC)N2CCOCC2)cc1 (centres undefined),16.3,9.2% (inactive)
O=C(NC1CCc2ccccc21)C12CN(Cc3ccccc3)CC1C(c1cccc([N+](=O)[O-])c1)=NO2 (centres undefined),39,-1.5% (inactive)
O=C(CSc1nnc(-c2ccco2)n1-c1ccccc1)NCCc1ccccc1,28.7,21.9% (inactive)
Cc1cc(C)n(-c2c(F)c(F)c(COC(=O)c3ccccc3)c(F)c2F)n1,25.1,-56.6% (inactive)
CCSC(C)CC1C/C(=N/O)c2c(C)noc2C1 (centres undefined),43.5,-15.9% (inactive)
Cc1ccc(C2C(C#N)C(C#N)N3CCCN23)cc1 (centres undefined),23.7,40.7% (inactive)
c1ccc(CSc2nnc(-c3ccco3)n2Cc2ccccc2)cc1,21.2,-3.2% (inactive)
